Sfp inh: Sfp phosphopantetheinyl transferase inhibition; Q9F4F7; Biochemical Sfp PPTase activity, qHTS; Potency, µM, usual class: inhibitors; 310,000 compounds, 3.5% hits; AID 1490;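 further: the enzyme is Sfp with the accession as filed and its product quenches rhodamine fluorescence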
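Buffer: 50 mM Hepes-Na pH 7.6, 10 mM MgCl2, 0.01% Nonidet P-40, 0.01% BSA. Enzyme 15 nM, pre-exposed to compound 15 min; substrates then added and fluorescence change tracked over 30 min.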
BAZ2B inh: inhibitors of human BAZ2B bromodomain; Potency, µM (highest dose often 114 µM), actives largely listed as inhibitors; 360,000 compounds, 4.4% hits; Q9UIF8; AlphaScreen BAZ2B-H3K14Ac peptide displacement; further: nearly all actives have a fitted effect of over 60% in size
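In this displacement format the biotinylated H3(5-23) peptide acetylated at Lys14 serves as ligand at 50 nM, with BAZ2B at 50 nM in PBS pH 7.4 containing 0.01% Tween-20. Donor and acceptor beads are 10 ug/mL final.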
G9a inh: inhibitors of human histone lysine methyltransferase G9a | Q96KQ7 | G9a H3K9 monomethylation, AlphaScreen, 2 h | Potency, µM (highest dose often 102 µM), most hits filed as inhibitors | 350,000 compounds, 8.8% hits; further: nearly all actives have a fitted effect of over 75% in size
Target sequence (Q96KQ7 913-1193 limits assumed): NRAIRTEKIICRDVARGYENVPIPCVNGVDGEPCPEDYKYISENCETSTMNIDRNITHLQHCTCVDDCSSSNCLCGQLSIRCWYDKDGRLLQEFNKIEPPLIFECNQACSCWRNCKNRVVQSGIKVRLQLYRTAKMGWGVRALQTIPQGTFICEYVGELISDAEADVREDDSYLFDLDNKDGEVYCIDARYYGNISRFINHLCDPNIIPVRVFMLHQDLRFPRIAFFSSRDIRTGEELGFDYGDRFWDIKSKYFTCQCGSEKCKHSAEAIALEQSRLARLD
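Signal arises when biotinylated H3K9 peptide, once monomethylated, bridges streptavidin donor and antibody-captured acceptor beads. Enzyme at 20 nM was preincubated 15 min with test compounds; peptide 500 nM and SAM 20 uM then reacted for 2 h.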
TDP1 block: TDP1 (human) enzyme inhibition. Q9NUW8. recombinant TDP1, AlphaScreen DNA substrate cleavage. Potency, µM (doses to about 130 µM), most hits filed as inhibitors. 350,000 compounds, 0.28% hits. AID 485290; further: nearly all actives have a fitted effect of over 40% in size
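Enzyme-compound mixtures sat 15 min at room temperature, followed by a 5 min reaction with 15 nM final substrate and 10 min with AlphaScreen beads. Recombinant human Tdp1 was used at 1 nM final.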
JMJD2A Tudor: inhibitors of human JMJD2A Tudor domain; O75164; AID 504339; 390,000 compounds, 4.4% hits; Potency, µM (doses to about 114 µM), hits mostly inhibitors; AlphaScreen JMJD2A-Tudor / H3K4me3 peptide binding; further: nearly all actives have a fitted effect of over 50% in size
HP1b chromo inh: HP1-beta chromodomain-methylated histone interaction inhibition; AlphaScreen HP1-beta / biotin-H3K9me3 peptide binding; Potency, µM (top dose mostly 114 µM), actives largely listed as inhibitors; 390,000 compounds, 0.56% hits; AID 540317; further: nearly all actives have a fitted effect of over 70% in size
Target sequence (P83916 whole entry, looked up): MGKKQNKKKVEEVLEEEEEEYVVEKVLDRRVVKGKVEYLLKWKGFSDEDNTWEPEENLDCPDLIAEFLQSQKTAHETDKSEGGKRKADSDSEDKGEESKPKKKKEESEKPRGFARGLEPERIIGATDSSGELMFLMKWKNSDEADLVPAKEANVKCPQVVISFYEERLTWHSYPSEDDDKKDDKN
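Compound inhibition of the preformed complex between 50 nM HP1-beta and 50 nM biotinylated H3K9me3 peptide was read by AlphaScreen. Buffer was PBS pH 7.4 with 0.01% Tween-20. Incubations ran 30 min at room temperature, with 10 ug/mL donor/acceptor beads.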
Numbers stand for hits; - = inactive; ? = inconclusive; . = no result shown; [ ] = dose if it differs, or a comment. Only some compounds are listed: those with a hit (about 12% of all), similar ones and a draw of the others. The call rests on the fitted dose curve; in most records, active means well fitted curve in the direction sought with a large enough effect; inconclusive means small, poorly fitted or top-dose-only effect, or another doubt; inactive means no such curve, though single readings can be large; an effect the other way counts as inactive or inconclusive.

SMILES	Sfp inh	BAZ2B inh	G9a inh	TDP1 block	JMJD2A Tudor	HP1b chromo inh
COc1cc2ccccc2cc1C(=O)NC(=S)Nc1cc(C(=O)O)ccc1C	-	?	?	-	-	-
Cc1ccc(C(NC(=O)N2CCCC2)C(Cl)Cl)cc1F (centres undefined)	-	-	35.5µM	-	-	-
O=C(O)C(Cc1ccccc1)N1C(=O)/C(=C/c2ccccc2)SC1=S (centres undefined)	-	?	?	-	?	-
CC(C)C[C@H](NC(=O)N1c2ccccc2NC(=O)[C@@H]1C(C)C)C(=O)N[C@@H](Cc1ccccc1)C(=O)O	-	-	-[12.7 µM]	.	-	-
O=[N+]([O-])c1ccc(O)c(C2CCCCC2)c1	.	.	.	.	-	-
Cc1[nH]n(-c2ccccc2)c(=O)c1N=Nc1ccc(F)cc1	-	4.5µM	4.5µM	.	?	-
CC(=O)c1ccc(Nc2ncnc3c2oc2ccccc23)cc1	-	?	79µM	.	?	-
Cc1nn(CC(=O)NCc2cccc(F)c2)c(=O)c2cccn12	-	-	.	-	56µM	?
Cc1[nH]n(-c2ccccc2)c(=O)c1N=Nc1ccc2c(c1)OCCO2	-	6.3µM	7.1µM	-	22µM	?
O=C(Nc1cc(C(F)(F)F)ccc1Cl)C(Sc1cccc[n+]1[O-])c1ccccc1 (centres undefined)	-	-	8.9µM	-	?	-
COc1cc(-c2noc(C)c2/C=C/c2ccc(C(=O)O)cc2)cc(OC)c1OC	-	?	.	.	71µM	-
BrC(/C=N/N1CCN(Cc2ccccc2)CC1)=C/c1ccccc1	-	?	?	-	39.8µM	-
CC12CC3OC3CC1CCC1C2CCC2(C)C1CCC21OCCO1 (centres undefined)	.	.	.	.	-	-
CC(=O)Nc1ccc(Nc2nc(C)nc3c2oc2ccccc23)cc1	-	-	-[12.7 µM]	-	-	-
Cc1c(/C=N/NC(=O)COc2ccccc2[N+](=O)[O-])c2ccccc2n1C	-	-	-	-	-	-
Cc1cc(C)c(NC(=O)CCc2c(C)noc2C)c(C)c1	.	-	-[12.7 µM]	-	-	-
CCN(CC(=O)Nc1ccc(NC(C)=O)cc1)C(=O)c1c(C)nn(Cc2ccc(C)cc2)c1Cl	.	.	.	.	-	-
N#CC1=C(N)S[C@@H](C(=O)c2ccc(F)cc2)[C@@H]1c1cccs1	?	?	10µM	-	?	-
O=C(COC(=O)Cc1n[nH]c(=O)c2ccccc12)NNC(=O)c1ccc(Cl)cc1	.	-	-[12.7 µM]	-	-	-
COC(=O)c1ccc2c(=O)[nH]c(COC(=O)c3c(-c4ccccc4Cl)noc3C)nc2c1	.	-	?	.	-	-
O=C(Cc1ccc(Cl)cc1)NNC(=S)NC(=O)c1cccs1	-	-	35.5µM	.	-	-
CCN(c1ccccc1)C(CNS(=O)(=O)c1ccccc1)c1ccccc1 (centres undefined)	.	-	-	-	-	-
Cc1ccc(OCC(=O)Nc2ccccc2N2CCCC2)c(C)c1	?	71µM	-[12.7 µM]	-	-	-
COCCn1c(SCC(=O)Nc2ccccc2OC)nc2ccccc21	-	-	-	-	-	-
COc1ccc(NCCC(O)c2ccc(Cl)cc2)cc1 (centres undefined)	-	44.7µM	?	.	56.2µM	?
SMILES	Sfp inh	BAZ2B inh	G9a inh	TDP1 block	JMJD2A Tudor	HP1b chromo inh
COc1ccc(CN(Cc2cccnc2)S(=O)(=O)c2ccc(-n3cnnn3)c(C)c2)cc1OC	-	-	16µM	-	-	-
COc1ccc(Nc2nc(N3CCCCC3)c3ccccc3n2)cc1	50µM	?	?	-	?	-
CCOc1ccc(N/C(=C(/C(Cl)=C(Cl)Cl)[N+](=O)[O-])n2cncn2)cc1	-	8.9µM	25µM	-	.	.
CN1CCN(C=NC2=NN(c3cccc(C(F)(F)F)c3)CC2)CC1	-	?	2.82µM	-	?	?
O=C(NCCCSc1ccccc1)c1cccnc1	-	-	28µM	-	-	-
Cc1cccc(OCC(=O)N(Cc2ccc(N(C)C)cc2)C2CCS(=O)(=O)C2)c1 (centres undefined)	-	?	.	-	?	-
CCc1noc(C)c1C(=O)NNC(=O)COc1ccccc1C	.	-	-[2.33 µM]	-	-	-
Cc1nn(CC(=O)NC(C)C)c(C)c1[N+](=O)[O-]	-	-	-	-	-	-
CCN(CC(=O)Nc1c(F)cccc1F)C(=O)CCN1C(=O)C2CC=CCC2C1=O (centres undefined)	.	-	-[0.501 µM]	-	-	-
Cc1ccc(NC(=O)CCCn2c(=O)c3cccn3c3cccnc32)c(C)c1	.	-	-	-	-	-
COc1ccc(C2c3c(n(CCc4ccccc4)cnc3=N)Oc3ccc4ccccc4c32)cc1OC (centres undefined)	.	.	.	-	56µM	.
COC(=O)[C@]1(Cc2ccccc2)N[C@H](CN(C)C(=O)Nc2ccc(Cl)cc2)[C@@H]2C(=O)N(C)C(=O)[C@@H]21	.	.	.	-	-	-
O=C1c2cccnc2C(O)N1Cc1ccco1 (centres undefined)	-	-	-	-	-	-
CS(=O)(=O)C1=NSC2=NC(=O)/C(=C\c3cccn3-c3ccccc3Cl)C(=N)N21	-	50µM	50µM	-	?	-
O=C1C(=O)c2ccccc2C(O)=C1CCCCl	-	?	.	-	-	-

Screening results from PubChem.
